Values joined by “and” are separate entries in the source; they are usually repeats but may differ in a detail not shown here. Equal entries are not always repeated. Records with an inconclusive call do not appear. Where a call stands in place of a potency, no number is given. A number with no mark means an inactive call. Active and inactive are the calls of the source. Calls follow the shape of the dose curve; as a rule, active = well fitted inhibition curve with a large enough effect; inconclusive = small, poorly fitted or top-dose-only effect; inactive = flat fitted curve, though single readings scatter. Where a SMILES comes first, the peptide text is derived from it. [ ]: non-standard residue; d: D form. ξ: configuration not given here. ξPhe(βξ-Me) = CC(c1ccccc1)C(N)C(=O)O; GABA = NCCCC(=O)O
Each molecule was assayed on CRL-7250 (assay: Cytotoxic Profiling of Annotated Libraries Using Quantitative High-Throughput Screening (AID 1296008; also: nearly all actives have a fitted effect of over 60% in size)). Conditions: Five cell lines viability, CellTiter-Glo ATP luminescence, 48-72 h; max response: active compounds read low.
How it was run: (§1)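 Cytotoxicity was measured as CellTiter-Glo ATP luminescence, read after 10 min at room temperature. Compound treatment of the cells lasted 48 or 72 hr at 37 degrees Celsius in a qHTS format.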
With `CC(NC(=O)CC(=O)O)c1nc2ccccc2c(=O)[nH]1` (stereo not given) the max response was -1.93%.
`CO[C@@H](Cc1ccc(OCCc2nc(-c3ccccc3)oc2C)c2ccsc12)C(=O)O` was tested, and the outcome was “inactive”.
With `NCCOCCOCCNC(=O)Cc1ccc(Nc2nc(NCc3ccc(F)cc3)nc(NCC3CCCCC3)n2)cc1` the outcome was “inactive”.
`C/C(=C\CCC(C(=O)O)C1CCC2(C)C3=C(CCC12C)C1(C)CCC(=O)C(C)(C)C1CC3)C(=O)O` (stereo not given) showed a max response of -10.7%.
For `CC1(C)CC[C@]2(C(=O)O)CC[C@]3(C)C(=CCC4[C@@]5(C)C[C@H](O)[C@H](O[C@@H]6OC[C@H](O)[C@H](O)[C@H]6O)[C@@](C)(CO)C5CC[C@]43C)[C@@H]2C1` (stereo not given in full), the outcome was “inactive”.
Molecule `O=C(O[C@@H]1O[C@H](CO)[C@@H](O)[C@H](O)[C@H]1O)c1c(O)cc(O)cc1/C=C/c1ccccc1` has a max response of 2.06%.
In the case of `O=C1Nc2ccc(O)cc2O[C@H]1O[C@@H]1O[C@H](CO)[C@@H](O)[C@H](O)[C@H]1O`, the max response is reported as -3.66%.
Work on `CC(/C=C/C1(O)C(C)CC(O)CC1(C)C)OC1OC(CO)C(O)C(O)C1O` (stereo not given) yielded a max response of 1.42%.
Molecule `O=C(/C=C/c1ccc(O)cc1)O[C@H]1[C@@H]2C=CO[C@@H](O[C@@H]3O[C@H](CO)[C@@H](O)[C@H](O)[C@H]3O)[C@@H]2[C@@]2(CO)O[C@@H]12` has a max response of -3.08%.
`OC[C@H]1O[C@@H](Oc2cc(O)cc(-c3cc4ccc(O)cc4o3)c2)[C@H](O)[C@@H](O)[C@@H]1O` gave a max response of 0.0775%.
With `CC(=O)O[C@H]1CC[C@@]2(CI)C(=CC[C@@H]3[C@@H]2CC[C@]2(C)[C@@H]([C@H](C)CCCC(C)C)CC[C@@H]32)C1` the max response was -3.01%.
`CC1OC(OC2C(O)C(C(=O)O)OC(OC3CCC4(C)C(CCC5(C)C4C=CC4=C6CC(C)(C)CC(O)C6(C)CCC45C)C3(C)C)C2OC2OCC(O)C(O)C2O)C(O)C(O)C1O` (stereo not given) showed a max response of -1.54%.
Work on `C=C(C(=O)O)C1CCC(C)C2CCC(=O)OC2(C)C1` (stereo not given) yielded a max response of 4.24%.
Work on `O=C(O)C[C@@H](NC(=O)c1cc(-c2ccc(-c3ccncc3)cc2)cs1)c1ccccc1` yielded a max response of 1.97%.
`CN1C(=O)N[C@@H](Cc2c[nH]c3c(Cl)cccc23)C1=O` showed a max response of -3.21%.
Molecule `COC(=O)C1=COC(O[C@@H]2O[C@H](CO)[C@@H](O)[C@H](O)[C@H]2O)/C(=C\COC(=O)c2ccc(OC3OC(CO)C(O)C(O)C3O)c(OC)c2)C1CC(=O)OCCc1ccc(O)cc1` (stereo not given in full) has a max response of -6.94%.
`COc1ccccc1CC(C(=O)O)N(C)C(=O)c1ccccc1` (stereo not given) was tested, and the max response was 0.437%.

Each molecule was assayed on HEK293 in the same assay as above. Conditions: Five cell lines viability, CellTiter-Glo ATP luminescence, 48-72 h; max response: active compounds read low.
How it was run: as §1
With `CC(C)C1=CCC(C)(O)C(OC2OC(CO)C(O)C(O)C2O)C1` (stereo not given) the outcome was “inactive”.
For `CC(C)C1=CC2=CCC3[C@](C)(CCC[C@@]3(C)C(=O)O)C2CC1O` (stereo not given in full), the outcome was “inactive”.
`CCC1CC2C(C)=CC3CCCCC3C2(C)C2(OC(=O)C(C)(O)OC2=O)O1` (stereo not given) was tested, and the outcome was “inactive”.
For `COC(=O)C1C(c2ccc(O)cc2)C(C(=O)OC)C1c1ccc(O)cc1` (stereo not given), the outcome was “inactive”.
For `COc1cc(N2CCC(N(C)C)CC2)ccc1Nc1ncc(Cl)c(Nc2ccccc2P(C)(C)=O)n1`, the Potency was 5.17 µM (active) and 1.86 µM (active).
In the case of `O=C(O)c1cc(O)c2cccc(O)c2c1O[C@@H]1O[C@H](CO)[C@@H](O)[C@H](O)[C@H]1O`, the outcome is reported as “inactive”.
`C[C@]12CC[C@@H]3c4ccc(O[C@@H]5O[C@H](C(=O)O)[C@@H](O)[C@H](O)[C@H]5O)cc4CC[C@H]3[C@@H]1CCC2=O` was tested, and the outcome was “inactive”.
`O=C(O)CCc1cc2ccoc2cc1O[C@@H]1O[C@H](CO[C@@H]2OC[C@](O)(CO)[C@H]2O)[C@@H](O)[C@H](O)[C@H]1O` was tested, and the outcome was “inactive”.
In the case of `C[C@@H]1C[C@H](O)/C=C/[C@H](O)[C@@H](O)CC(=O)O1`, the outcome is reported as “inactive”.
For `CC(=O)c1c(O)cc2c(c1C)C(=O)CC(O)C2` (stereo not given), the outcome was “inactive”.
For `CC1=CC(=O)C[C@H]2[C@@H]1CC[C@@H](C)[C@]21CO[C@H](c2ccoc2)C1=O`, the outcome was “inactive”.
In the case of `CC1(C)CCC[C@@]2(C)[C@H]1[C@H](O)C=C1COC(=O)[C@@]12O`, the outcome is reported as “inactive”.
`CC1(C)CC2C(C1)C1(C)CCC13OC3(CO)C2O` (stereo not given) was tested, and the outcome was “inactive”.
For `CC[C@H]1OC(=O)[C@H](C)[C@@H](OC2C[C@@](C)(OC)[C@@H](O)[C@H](C)O2)[C@H](C)[C@@H](OC2O[C@H](C)C[C@H](NC)[C@H]2O)[C@](C)(O)C[C@@H](C)CN(C)[C@H](C)[C@@H](O)[C@]1(C)O` (stereo not given in full), the outcome was “inactive”.
`CC(=O)O[C@H]1[C@H](C)[C@@H](O)[C@H]2[C@@H]1C=C(C(=O)O)[C@H]1C[C@@H]3[C@H]([C@H]21)[C@H]1C(=O)O[C@@H]2CC[C@@]3(C)O[C@]1(O)[C@@H]2C` was tested, and the outcome was “inactive”.
For `Cn1ccnc1CCOC(c1cc2nccc(C(=O)O)c2[nH]1)c1ccccc1Cl` (stereo not given), the outcome was “inactive”.
`COc1cc([C@@H]2Oc3c(OC)cc(CCCO)cc3[C@@H]2CO[C@@H]2O[C@H](CO)[C@@H](O)[C@H](O)[C@H]2O)ccc1O` was tested, and the outcome was “inactive”.
`Cc1cc(O)cc(Oc2cc(C)c(C(=O)O)c(O)c2)c1` was tested, and the outcome was “inactive”.
With `CC(c1c[nH]c2ccccc12)C(O)C(=O)O` (stereo not given) the outcome was “inactive”.
For `CC(C)CC1NC(=O)C(C(C)c2ccccc2)NC(=O)C(C(C)C)NC(=O)C(C)NC(=O)CCCNC(=O)C(Cc2c[nH]c3ccccc23)NC(=O)C(C)NC1=O` (stereo not drawn) (cyclo([GABA]AV[ξPhe(βξ-Me)]LAW); configuration not given here), the outcome was “inactive”.
`COc1cc(/C=C/C(=O)OC(C)(C)C(OC2OC(CO)C(O)C(O)C2O)C(=O)OCc2ccc(OC3OC(CO)C(O)C(O)C3O)cc2)ccc1O` (stereo not given) was tested, and the outcome was “inactive”.
With `CC(NC(=O)CC(=O)O)c1nc2ccccc2c(=O)[nH]1` (stereo not given) the outcome was “inactive”.
For `CO[C@@H](Cc1ccc(OCCc2nc(-c3ccccc3)oc2C)c2ccsc12)C(=O)O`, the outcome was “inactive”.
In the case of `NCCOCCOCCNC(=O)Cc1ccc(Nc2nc(NCc3ccc(F)cc3)nc(NCC3CCCCC3)n2)cc1`, the outcome is reported as “inactive”.
In the case of `C/C(=C\CCC(C(=O)O)C1CCC2(C)C3=C(CCC12C)C1(C)CCC(=O)C(C)(C)C1CC3)C(=O)O` (stereo not given), the outcome is reported as “inactive”.
With `CC1(C)CC[C@]2(C(=O)O)CC[C@]3(C)C(=CCC4[C@@]5(C)C[C@H](O)[C@H](O[C@@H]6OC[C@H](O)[C@H](O)[C@H]6O)[C@@](C)(CO)C5CC[C@]43C)[C@@H]2C1` (stereo not given in full) the outcome was “inactive”.
With `O=C(O[C@@H]1O[C@H](CO)[C@@H](O)[C@H](O)[C@H]1O)c1c(O)cc(O)cc1/C=C/c1ccccc1` the outcome was “inactive”.
`O=C1Nc2ccc(O)cc2O[C@H]1O[C@@H]1O[C@H](CO)[C@@H](O)[C@H](O)[C@H]1O` was tested, and the outcome was “inactive”.
In the case of `CC(/C=C/C1(O)C(C)CC(O)CC1(C)C)OC1OC(CO)C(O)C(O)C1O` (stereo not given), the outcome is reported as “inactive”.
With `O=C(/C=C/c1ccc(O)cc1)O[C@H]1[C@@H]2C=CO[C@@H](O[C@@H]3O[C@H](CO)[C@@H](O)[C@H](O)[C@H]3O)[C@@H]2[C@@]2(CO)O[C@@H]12` the outcome was “inactive”.
In the case of `OC[C@H]1O[C@@H](Oc2cc(O)cc(-c3cc4ccc(O)cc4o3)c2)[C@H](O)[C@@H](O)[C@@H]1O`, the outcome is reported as “inactive”.
With `CC(=O)O[C@H]1CC[C@@]2(CI)C(=CC[C@@H]3[C@@H]2CC[C@]2(C)[C@@H]([C@H](C)CCCC(C)C)CC[C@@H]32)C1` the outcome was “inactive”.
In the case of `CC1OC(OC2C(O)C(C(=O)O)OC(OC3CCC4(C)C(CCC5(C)C4C=CC4=C6CC(C)(C)CC(O)C6(C)CCC45C)C3(C)C)C2OC2OCC(O)C(O)C2O)C(O)C(O)C1O` (stereo not given), the outcome is reported as “inactive”.
With `C=C(C(=O)O)C1CCC(C)C2CCC(=O)OC2(C)C1` (stereo not given) the outcome was “inactive”.
`O=C(O)C[C@@H](NC(=O)c1cc(-c2ccc(-c3ccncc3)cc2)cs1)c1ccccc1` was tested, and the outcome was “inactive”.
`CN1C(=O)N[C@@H](Cc2c[nH]c3c(Cl)cccc23)C1=O` was tested, and the outcome was “inactive”.
In the case of `COC(=O)C1=COC(O[C@@H]2O[C@H](CO)[C@@H](O)[C@H](O)[C@H]2O)/C(=C\COC(=O)c2ccc(OC3OC(CO)C(O)C(O)C3O)c(OC)c2)C1CC(=O)OCCc1ccc(O)cc1` (stereo not given in full), the outcome is reported as “inactive”.
With `COc1ccccc1CC(C(=O)O)N(C)C(=O)c1ccccc1` (stereo not given) the outcome was “inactive”.

Source: PubChem BioAssay (NCATS)
Potency is read from the fitted curve at half-maximal effect.
